# In all, about 110,000 compounds were measured (“z-score”: median about -0.1, highest 2% from about 2 on). The list comes from a sample in which the highest values are over-represented; it also holds similar structures and randomly drawn compounds. Activity calls are given as the source filed them.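 Rule for the calls: active = z-score in the third read window above 3 or below -3; inactive = the rest.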
# Molecular target: Metabotropic glutamate receptor 8 (Rattus norvegicus) (UniProt P70579)
# Experiment: rat mGluR8 modulators via GIRK flux, primary screen, cell-based, thallium flux, HTS (AID 488969)
# Details: HEK293 rat mGluR8, GIRK (G protein-gated inwardly rectifying potassium channel) thallium flux, FluoZin2; at 10 µM; stronger effect = higher value; submaximal glutamate (EC20) added with thallium
# Sequence of Metabotropic glutamate receptor 8 (Rattus norvegicus) (P70579 whole entry, looked up): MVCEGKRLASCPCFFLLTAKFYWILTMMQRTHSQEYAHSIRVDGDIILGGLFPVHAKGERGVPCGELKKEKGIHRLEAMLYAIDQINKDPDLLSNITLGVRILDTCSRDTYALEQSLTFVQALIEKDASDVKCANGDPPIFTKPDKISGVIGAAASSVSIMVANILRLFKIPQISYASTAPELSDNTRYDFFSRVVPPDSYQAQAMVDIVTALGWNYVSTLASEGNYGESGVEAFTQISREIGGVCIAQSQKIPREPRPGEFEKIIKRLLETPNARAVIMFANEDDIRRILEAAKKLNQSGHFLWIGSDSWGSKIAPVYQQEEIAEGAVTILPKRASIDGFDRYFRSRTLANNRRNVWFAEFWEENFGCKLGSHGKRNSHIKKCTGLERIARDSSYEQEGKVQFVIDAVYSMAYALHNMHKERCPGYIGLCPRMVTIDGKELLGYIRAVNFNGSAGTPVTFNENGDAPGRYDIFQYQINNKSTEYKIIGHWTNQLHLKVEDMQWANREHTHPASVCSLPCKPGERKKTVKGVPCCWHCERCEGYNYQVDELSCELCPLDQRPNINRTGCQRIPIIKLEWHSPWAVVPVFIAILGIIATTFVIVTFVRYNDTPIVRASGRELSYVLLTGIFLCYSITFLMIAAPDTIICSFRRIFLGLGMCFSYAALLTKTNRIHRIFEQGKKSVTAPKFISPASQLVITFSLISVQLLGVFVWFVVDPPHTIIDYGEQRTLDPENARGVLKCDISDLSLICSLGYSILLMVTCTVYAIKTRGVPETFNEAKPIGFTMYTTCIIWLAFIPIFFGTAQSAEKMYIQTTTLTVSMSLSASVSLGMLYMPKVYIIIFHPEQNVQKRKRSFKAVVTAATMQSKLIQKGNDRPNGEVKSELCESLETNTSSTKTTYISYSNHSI
row,SMILES,z-score
1,CCCC(=O)Nc1cc(-c2nnc(OC)c3ccccc23)ccc1N1CCOCC1,-0.445
2,CC(C)c1nc(=S)c2ccccc2[nH]1,13.7 (active)
3,CCOc1ccc(NC(=O)Nc2cccs2)cc1,2.37
4,COc1ccc(CCNC(=O)C2CCCN(S(=O)(=O)c3cnc[nH]3)C2)cc1OC (configuration not stated),-0.0112
5,Cc1ccccc1NC(=O)C(C#N)Cc1cccnc1 (configuration not stated),2.26
6,COCCNC(=O)CN1C(=O)CSc2ncccc21,3.57 (active)
7,O=C(NC(=Nc1ccccc1)N1CCOCC1)Nc1ccccc1,2.94
8,O=C(N/N=C\c1cc(Br)cs1)C1COc2ccccc2O1 (configuration not stated),2.32
9,CCCC1COC(Cn2cncn2)(c2ccc(C)cc2)O1 (configuration not stated),10.6 (active)
10,c1ccc(-c2ccn3nnnc3n2)cc1,-0.244
11,Cc1nn(C)cc1C1Nc2ccccc2C(=O)N1O (configuration not stated),-0.121
12,CCCC(=O)Nc1nc2ccc3nc(C)sc3c2s1,-0.507
13,CCSc1nc2c(sc3ccccc32)c(=O)n1C(C)C,0.00726
14,CCOC(=O)C1=C(CSc2nc(-c3ccccc3)ccc2C#N)OC(N)=C(C#N)C1c1ccccc1 (configuration not stated),2.03
15,C/C(=N\NC(=O)c1c(Cl)c(C)nn1C)c1cccc(NC(=O)COc2ccccc2)c1,-0.103
16,Cc1cc(=O)oc(C)c1C(=O)OCC(=O)c1ccc2ccccc2c1,-0.249
17,O=C(NC(=S)NCC1COc2ccccc2O1)c1ccccc1 (configuration not stated),6.58 (active)
18,CCCCOC(=O)c1ccc(NC(=O)c2ccccc2OC)cc1,-0.0471
19,Brc1ccc(N=C/C=C/C=C/Nc2ccc(Br)cc2)cc1,0.151
20,CC(C)N(Cc1nc(-c2ccccc2)no1)C(=O)CCCN1C(=O)c2ccccc2C1=O,-0.305
21,O=C(NCc1cccnc1)c1cccc(Cl)c1,0.278
22,CCOC(=O)C1=C(C)N=C2SC(C)C(=O)N2C1c1ccc(OCC)c(OCC)c1 (configuration not stated),0.125

row,SMILES,z-score
1,CCn1c(CCNC(=O)c2ccc(Cl)cc2)n[nH]c1=S,-0.774
2,O=C(COc1ccc(S(=O)(=O)NC2CCCCC2)cc1Cl)N1CCN(c2ccccc2)CC1,1.16
3,O=C(NC(=S)NCCN1CCOCC1)c1ccccc1Br,0.00751
4,O=C(Nc1ccc2oc(-c3cccnc3)nc2c1)c1ccco1,-0.851
5,CC1(C)CC(=S)Nc2ccccc2S1,7.97 (active)
6,N#CCSc1nc2ccc(N3CCCCC3)cc2c(=O)n1Cc1ccccc1,0.65
7,O=C(NCC1CCCO1)c1ccc2c(=O)n(CC3CCCO3)c(=S)[nH]c2c1 (configuration not stated),0.352
8,CC1=NN(C(N)=S)C(=O)C1N=Nc1c(C)cc(C)cc1C (configuration not stated),0.119
9,CCSc1nnc(NC(=O)c2cccc3ccccc23)s1,-0.316
10,CC(C)[C@H](NC(=O)OC(C)(C)C)c1nnc(SCC(=O)Nc2ccc(Br)cc2)o1,-0.355
11,O=C1C2C(c3ccccc3)C=CC(c3ccccc3)C2C(=O)N1c1ccncc1 (configuration not stated),-0.325
12,CN(C)C(=S)Nn1c(-c2ccccc2)nc2ccccc2c1=O,-0.411
13,N#C/C(=C\c1cn(CCOc2ccccc2F)c2ccccc12)C(=O)NCc1cccs1,-0.0588
14,COC(=O)C1=C(C)NC(C)=C(C(=O)OC)C1C(=O)OCC(=O)N1c2ccccc2CC1C (configuration not stated),0.131
15,COc1cnc(-c2ccccn2)nc1Sc1ccc(Cl)cc1,-0.328
16,CCCn1c(SCC(=O)N2N=C3/C(=C/c4ccc(OC)cc4)CCCC3C2c2ccc(OC)cc2)n[nH]c1=O (configuration not stated),-0.0176
17,CC1(C)CC(=O)C=C(NC2CCCCCCC2)C1,-0.289
18,CC(=O)Nc1c(C)ccc2nsnc12,0.0413
19,c1ccc(COc2ccc(OCCCN3CCCC3)cc2)cc1,0.306
20,O/N=C1\CCc2cc(Cl)ccc21,0.365
21,O=C(COc1ccc(Cl)cc1Cl)Nc1ccccn1,1.52
22,CC(C)C(=O)Nc1nnc(-c2ccccc2)o1,0.162

row,SMILES,z-score
1,CCC1(C)CC(c2nc(-c3ccc(OC)cc3)cs2)CCS1 (configuration not stated),-0.645
2,CC1(C)CNC(=O)C=C(c2ccccc2)C1,-0.176
3,O=C(CCCN1C(=O)c2ccccc2C1=O)OC1CSCC1NC(=O)c1ccccc1 (configuration not stated),-0.17
4,COc1ccc(-c2noc(CCC(=O)NC3CCN(Cc4ccccc4)CC3)n2)cc1,0.924
5,COc1cc(OC)c(OC)cc1NC(=O)CC1COc2ccccc2O1 (configuration not stated),-0.0814
6,O=C(COc1ccccc1)NC1=NCCS1,-0.0489
7,c1ccc(COc2ccc(OCCCCN3CCCCC3)cc2)cc1,2.79
8,CC(C)=NNc1nc(-c2ccccc2)cs1,-0.203
9,Cn1c(=O)[nH]c(=O)c2c1nc(NCCCO)n2CCCc1ccccc1,0.0396
10,Cc1ccc(-c2nc3ncccc3o2)cc1NC(=O)Cc1ccc(Cl)cc1,0.497
11,COc1cc(CNC2CCCCCC2)cc(OC)c1O,0.176
12,O=C(Cn1nc(-c2ccc(Cl)cc2)c2ccccc2c1=O)Nc1cccnc1,-0.258
13,CCc1ccc(/C=C\C(=O)N2CCc3ccccc3C2)cc1,-0.105
14,O=C(Cc1ccccc1)N1CCN(C(=O)c2ccco2)CC1,-0.0691
15,CCCOc1ccc(C2/C(=C(\O)c3c(C)[nH]c(C(=O)OC)c3C)C(=O)C(=O)N2CCN(C)C)cc1 (configuration not stated),0.491
16,O=C(NCC1CCCO1)C1CC1(c1ccccc1)c1ccccc1 (configuration not stated),1.76
17,O=C(O)/C(=C\c1ccc(Br)cc1)c1ccc(S(=O)(=O)N2CCCCC2)s1,-0.862
18,COc1ccc(C)cc1NC(=O)Nc1ccccc1,11.5 (active)
19,CCC1CCCCN1Cc1ccc(OC)c(C)c1C (configuration not stated),0.363
20,CC(C)[C@H](NC(=O)NCCc1ccc(Cl)cc1)C(=O)O,0.54
21,COCCCNC(=O)c1ccc2c(=O)n(CC3CCCO3)c(=S)[nH]c2c1 (configuration not stated),0.247
22,O=C(/C=C/c1cccc2ccccc12)NCCC1=CCCCC1,-0.101

row,SMILES,z-score
1,CN(C)C(=O)CN(c1ccc2c(c1)OCO2)S(C)(=O)=O,-0.0253
2,CCC(=O)NC(=S)Nc1cccc(Cl)c1N1CCCCC1,0.315
3,O=C(CSCc1ccc(Br)cc1)N=Nc1c(O)[nH]c2ccccc12,2.84
4,CC(OC(=O)Cc1coc2cc3c(cc12)CCC3)C(=O)NCc1ccc2c(c1)OCO2 (configuration not stated),0.706
5,CCOC(=O)c1c(NC(=O)OC)sc2c1CCC2,0.00121
6,Cc1ccc(S(=O)(=O)c2c(C)cc(C)nc2Cl)c(C)c1,4.41 (active)
7,CCN1CCN(CCCOc2ccc(-c3ccccc3)cc2)CC1,4.56 (active)
8,Cc1oc(/C=N/NC(=O)CN(c2ccccc2Br)S(C)(=O)=O)cc1Br,-0.262
9,Cc1ccc(-c2cc(C(=O)N3CCN(C(=O)c4ccco4)CC3)no2)cc1,-0.304
10,NC(=S)NNC(=O)Nc1ccc(Cl)c(Cl)c1,0.243
11,COc1cccc(CNC(=O)C2CCN(Cc3cnn(-c4ccccc4)c3-n3cccc3)CC2)c1,2.66
12,Fc1ccc(CNC(=S)Nc2ccc(Cl)cc2)cc1,0.385
13,O=C(O)COCCN1CCN(C(c2ccccc2)c2ccc(Cl)cc2)CC1 (configuration not stated),0.16
14,Cn1cc(C(=O)Nc2cccc(F)c2)cn1,0.0603
15,CCCc1nc(SCC(=O)Nc2nnc(CC)s2)c2c(C)c(C)sc2n1,-0.42
16,O=C(NC(=S)Nc1ccccc1)c1ccc(-c2ccccc2)cc1,0.0142
17,COc1ccccc1NC(=O)COc1ccccc1,0.137
18,CCN=c1scc(-c2cccs2)n1/N=C/c1cc(OC)ccc1O,2.02
19,CCN1C(=O)/C(=C\N(C)C)NC1=S,-0.121
20,CCN1CCN(c2ncnc3c2cnn3-c2ccccc2)CC1,0.0325
21,C/C(=C\C(=O)c1ccc(Br)cc1)NCc1ccccc1,-0.0992
22,Oc1c(C=Nc2cccnc2)sc2ccccc12,-0.313

row,SMILES,z-score
1,Cc1ccc(NC(=O)N2CCC(C(=O)NCc3ccccc3)CC2)cc1,-0.545
2,O=C(Cn1[nH]c(=O)c2ccccc2c1=O)NCc1cccnc1,-0.377
3,COC(=O)c1ccc(C(=O)OC)c(NC(=O)COC(=O)CC2CC3CCC2C3)c1 (configuration not stated),-0.338
4,COC(=O)c1nnn(CC(=O)Nc2cc(Cl)ccc2C)c1C(=O)OC,-0.484
5,Cc1ccc(Oc2ncc(CN3CC(C)OC(C)C3)s2)cc1 (configuration not stated),-0.107
6,COC(=O)Cc1c(C)nc2nc(-c3ccccc3)[nH]n2c1=O,-0.455
7,CCOc1ccc(C(=O)NC(Cc2ccccc2)C(=O)OC)cc1 (configuration not stated),-0.262
8,COc1cccc(NC(=O)CC2COc3ccccc3O2)c1 (configuration not stated),5.36 (active)
9,CCc1ccccc1NC(=S)N1CCC(C(=O)c2ccc(F)cc2)CC1,0.202
10,O=C(N/N=C\c1ccc(Cl)s1)c1cccs1,8.64 (active)
11,Cc1nn(-c2ccccc2)c(N)c1C1(O)C(=O)N(C(C)C)c2ccccc21 (configuration not stated),0.371
12,Cc1cccc(NC(=S)NC(=O)CCc2ccccc2)c1C,0.747
13,Cc1cc(=O)n(C)c(=O)n1CC(=O)N1CCCCCC1,0.975
14,CC1CCCC(C)N1C(=O)CSc1nnnn1-c1cccc2c1CCCC2 (configuration not stated),-0.621
15,CCc1ccc(NC(=O)CSc2nc3n[nH]c(C)c3c(=N)n2-c2cccc(OC)c2)cc1,0.339
16,Cc1nc2oc3ccccc3c(=O)c2c(=O)n1Cc1ccccc1,1.14
17,CC(NS(=O)(=O)c1ccc(Cl)cc1)C(=O)NCc1ccco1 (configuration not stated),0.0263
18,CC1CCCN(S(=O)(=O)c2ccc(C(=O)Nc3nnc(-c4ccccc4Cl)o3)cc2)C1 (configuration not stated),3.98 (active)
19,O=C1CC(N2CCN(c3nc4ccccc4s3)CC2)C(=O)N1c1ccc(F)cc1 (configuration not stated),7.65 (active)
